Compound activity from PubChem.
In the library only some 3.9% were active in any assay of this set; here they are far more common.
p53null 32C kill: selectivity test: cytotoxicity in p53 null cells, permissive temperature | 55,000 tested, 0.62% active | Potency, µM (top dose mostly 46.1 µM), inactives show top-dose activity change, negative = cytotoxicity, most hits filed as cytotoxic | H1299-neo p53 null cells, ATP luminescence, 24 h, 32C | AID 903;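 also: potency is read from the fitted curve at half-maximal effect; 0% = DMSO only and -100% = full killing by 100 µM tamoxifen; nearly all actives have a fitted effect of over 55% in size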
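Luminescent ATP readout gave cell viability of p53-null H1299-neo cells after a 24 h compound exposure at the permissive 32C. Titrations ran up to 46 uM, and AC50s were fitted with the standard Hill equation.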
p53null 39C kill: p53 null cell cytotoxicity, nonpermissive temperature; H1299 p53-null (neo) cells, 39C, ATPlite viability, 24 h; 55,000 tested, 0.97% active; Potency, µM (doses to about 46.1 µM), without a hit: top-dose activity, negative = cell killing, usual class: cytotoxic; AID 904;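 also: potency is read from the fitted curve at half-maximal effect; 0% = DMSO only and -100% = full killing by 100 µM tamoxifen; nearly all actives have a fitted effect of over 50% in size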
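Luminescent ATP signal reported cell survival after H1299 lines (neo, p53 null; or p53 A138V) received up to 46 uM compound and 24 hr incubation at 39C.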
HTT-AS act: activates huntingtin-antisense promoter activity; Potency, µM (highest dose often 57.5 µM), inactives show top-dose activity change, positive = activation, usual class: activators; AID 1508624; 48,000 tested, 0.24% active; HEK293 HTT-AS promoter firefly luciferase reporter, 24 h; response scale: percent change from vehicle, -100% = no light; also: potency is read from the fitted curve at half-maximal effect; nearly all actives have a fitted effect of over 55% in size
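Quantitative HTS used concentration series of up to 57.5 uM final on HEK293 luciferase reporter cells, 24 h at 37 degrees C. Readout was Dual-Glo firefly luminescence.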
HTT prom inh: HTT promoter inhibition. HEK293 HTT promoter firefly luciferase reporter, 24 h. Potency, µM (doses to about 57.5 µM), without a hit: at the highest dose activity change, negative = inhibition, usual class: inhibitors. 48,000 tested, 0.93% active. AID 1508623; also: potency is read from the fitted curve at half-maximal effect; nearly all actives have a fitted effect of over 50% in size
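Firefly luciferase signal from promoter-reporter HEK293 cells was scaled between vehicle (0%) and zero RLU (-100%). Compounds were tested at final concentrations of up to 57.5 uM over 24 h at 37 degrees C. PTC124 at 50 uM final served as control inhibitor.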
GPR32 ag: GPR32 (DRV1) agonism, beta-arrestin recruitment | CHO-K1 GPR32 beta-arrestin PathHunter luminescence, 90 min; zero percent set by DMSO-only wells | activation, % at 76.9 µM | 48,000 tested, 2.5% active | AID 1346428;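 active = activation of at least 60% and not above a set upper limit, about 1 call in 100 departs from these limits; inconclusive = activation of 40% to 60%, or above that upper limit; inactive = activation under 40%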; also: 0% is about no effect
Target sequence (O75388 whole entry, looked up): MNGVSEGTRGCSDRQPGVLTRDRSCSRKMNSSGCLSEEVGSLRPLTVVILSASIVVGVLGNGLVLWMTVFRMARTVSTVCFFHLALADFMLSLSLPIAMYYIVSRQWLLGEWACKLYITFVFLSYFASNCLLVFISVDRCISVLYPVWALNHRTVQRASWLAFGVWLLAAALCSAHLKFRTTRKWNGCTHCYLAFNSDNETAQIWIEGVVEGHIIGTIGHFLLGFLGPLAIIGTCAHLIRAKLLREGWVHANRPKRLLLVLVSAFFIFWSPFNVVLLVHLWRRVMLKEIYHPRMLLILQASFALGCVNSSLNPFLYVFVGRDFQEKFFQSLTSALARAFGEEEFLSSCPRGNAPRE
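Readings come from a cell-based beta-arrestin complementation format: CHO-K1 GPR32 stable cells (2,500/well) treated 90 min with compounds, then beta-Gal substrate added for 1 h before chemiluminescence imaging.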
Numbers without * were called inactive; ? = inconclusive; · = not tested or not shown; [ ] = remark or other dose. Unless noted, calls follow the shape of the dose curve; as a rule, active = well fitted curve in the direction sought with a large enough effect; inconclusive = small, poorly fitted or top-dose-only effect, or another doubt; inactive = no such curve, though single readings can be large; an effect the other way counts as inactive or inconclusive.

SMILES	p53null 32C kill	p53null 39C kill	HTT-AS act	HTT prom inh	GPR32 ag
COc1cccc(CN2CCc3nc(N4CCN(C)CC4)ncc3C2)c1	-7%	8%	-14%	-15%	-13
COc1ccc(-c2noc(N3CCC(C(=O)N4CCN(c5cccc(C)c5C)CC4)CC3)n2)cc1	?	-13%	-18%	?	0
O=C(/C(C=Nc1ccc(F)cc1)=C(/O)c1ccco1)C(F)(F)F	7.9µM*	?	·	·	·
Cc1ccc(NC(=O)c2ccccc2O)cc1	13µM*	10µM*	·	·	·
Cc1ccc(-n2ncc3c(NCCCn4ccnc4)ncnc32)cc1C	-7%	4%	19%	13%	?
CN(Cc1ccccc1)S(=O)(=O)c1nnc(NC(=O)c2cccc(Cl)c2)s1	-12%	-18%	-31%	-9%	68*
COc1ccc(C(=O)N2CCN(c3nc4c(OC)cccc4s3)CC2)cc1OC	0%	10%	-26%	28µM*	26
COc1ccc(OCC(=O)Nc2cc(-c3nc4ccccc4o3)ccc2Cl)cc1	-9%	5%	10µM*	49%	2
CCOc1ccc(CCNC(=O)c2ccc(-c3nc(CSc4ccc(C)cc4)c(C)o3)cc2)cc1	-3%	-2%	-35%	-24%	-8
C[C@@H](N)c1ccc(C(=O)Nc2ccnc3[nH]ccc23)cc1	·	·	1%	-22%	·
C/C(=N\Nc1nc2ccccc2[nH]1)c1cc2ccccc2o1	10µM*	?	·	·	·
Fc1cccc(CN2CCc3nc(Nc4ccc5c(c4)OCCO5)ncc3C2)c1F	-3%	-25%	8%	-12%	-2
CC(=O)c1cccc(NC(=O)CN2C(=O)c3ccccc3Sc3ncccc32)c1	3%	-4%	?	-15%	72*
Cn1c(SCc2ccc(F)cc2)nc2ccc(C(=O)NCc3ccc(F)cc3)cc21	20%	8%	-62%	25µM*	3
CCc1nonc1NC(=O)c1oc2ccccc2c1C	-6%	-20%	?	17%	66*
CCOc1cc(C(Nc2cc(C)ccn2)c2ccc3cccnc3c2O)ccc1OC (configuration not stated)	?	?	-39%	35µM*	2
CC(C)N(CC[C@H](c1ccccc1)c1cc(CO)ccc1O)C(C)C	·	·	-8%	0%	·
COc1cccc(-c2nnc(Nc3nc4c(F)cccc4s3)o2)c1	?	2.5µM*	·	·	·
COc1ccc(NC(=O)c2cccs2)cc1	?	-9%	·	·	·
COc1cc(NC(=O)C2CCCN(S(=O)(=O)c3ccc4c(c3)CCCC(=O)N4)C2)cc(OC)c1 (configuration not stated)	-3%	?	-15%	-19%	-3
CCOC(=O)[C@H](CCc1ccccc1)N[C@@H](C)C(=O)N1[C@@H](C(=O)O)C[C@H]2CCC[C@@H]21	·	·	-18%	?	·
CC(=O)c1c(C)oc2c(Br)cc(NS(=O)(=O)c3ccc(Br)cc3)cc12	19%	5%	-9%	-7%	-1
CCOC(=O)c1cnc2c(ccc3ccccc32)c1Nc1ccccc1OC	13%	-17%	-10%[11.5 µM]	?	85*
COc1ccc(Cl)cc1Nc1sc(C(=O)c2ccccc2)c(N)c1C(=O)Nc1ccccc1	6%	2%	-29%	28µM*	-97
COCCOC(=O)C1=C(C)NC2=C(C(=O)CC(c3ccccc3OC)C2)C1c1cccc(O)c1 (configuration not stated)	·	·	-9%	11%	·
COc1cc2c(cc1-c1c(C)noc1C)ncc1[nH]c(=O)n([C@H](C)c3ccccn3)c12	·	·	6%	-33%	·
O=S(=O)(Nc1ccc2oc3c(c2c1)CCCC3)c1cc(Cl)ccc1Cl	79%	37%	-8%	-3%	47
COc1cccc(NC(=O)CN2C(=O)C(c3ccc(C)cc3)=NC23CCCCCC3)c1	2%	18%[1.84 µM]	·	·	·
CC(C)CN(C[C@H](O)[C@H](Cc1ccccc1)NC(=O)O[C@H]1CCOC1)S(=O)(=O)c1ccc(N)cc1	·	·	-5%	-9%	·
